For nine compounds, growth results are on record in PubChem BioAssay (NCI).

Assay in all cases: NCI-60 one-dose screen, 48 h (100 = growth as untreated, 0 = no growth, -100 = all killed)
What all share (conditions): 10 µM unless noted

Assay [1] has as its system HCT-15 colon.
For assay [2], the system named is HT29 colon.
Assay [3] relates to SNB-19 CNS.
Assay [4] has as its system U251 CNS.
The subject of assay [5] is SK-MEL-5 melanoma.
Assay [6] relates to UACC-62 melanoma.
For assay [7], the system named is LOX IMVI melanoma.
The subject of assay [8] is SK-MEL-28 melanoma.
Assay [9] deals with SK-MEL-2 melanoma.
In assay [10] the test system is EKVX NSCLC.
Assay [11] deals with SN12C renal.
Assay [12] has as its system UO-31 renal.
Assay [13] concerns ACHN renal.
The test system of assay [14] is CAKI-1 renal.
In assay [15] the test system is A498 renal.
For assay [16], the system named is CCRF-CEM leukemia.
In assay [17] the test system is MOLT-4 leukemia.
For assay [18], the system named is PC-3 prostate.
Assay [19] deals with TK-10 renal.
In assay [20] the test system is SNB-75 CNS.

Structures are written as SMILES. This is part of a sample that, as a whole, favours compounds with a hit. Of some 83,000 tested, about 20% had one in any assay.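 Method: cells in 96-well plates; compound added at one concentration; 48 h incubation; percent growth measured; values under 10 scored active.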 Values without a mark were called inactive. Active and inactive are the calls of the source.

`Nc1nc(-c2ccnc(Cl)c2)nn1-c1nc2ccccc2s1`: the growth was 101% in assay [1]; 112% in [2]; 98.9% in assay [3]; 107% in assay [4]; 106% in [5]; 97% in [6]. Moreover, the growth in assay [7] was 102%; in [8], 104%; in assay [9], 108%; in assay [10], 96.5%; in assay [11], 101%; in [12] it was 87%. Moreover, the growth in [13] is 96.9%; in [14], 95%; in assay [15] it was 96.2%; in [16], 101%; in assay [17] it was 119%.

For the compound `COc1cccc(C2CC(=O)Nc3cc4c(cc32)CCC4)c1OC` (configuration not stated), the growth in assay [1] is 36.4%; in assay [2], 9.41% (active); in assay [3] it was 80.8%; in assay [4], 42.4%; in [18], 69.3%; in assay [6], 52.1%. The growth was 59.6% in assay [7]; 68.9% in assay [8]; 36.5% in assay [9]; 72.5% in assay [10]; 77.2% in [11]; 59.7% in assay [12]. In addition, the growth in [19] is 70.1%; in [13], 82.3%; in [14], 40.8%; in [15], 62.9%; in [16], 3.82% (active); in assay [17] it was 14.8%.

Regarding `Cc1nc2cc(Nc3nc(NCCO)nc(Nc4ccc(F)cc4)n3)ccc2n1Cc1ccccc1`, the growth was 100% in [1]; 71.9% in [2]; 100% in assay [3]; 86.3% in [4]; 80.3% in assay [5]; 81.9% in [7]. The growth was 108% in assay [8]; 91.1% in assay [11]; 78.8% in assay [12]; 98.3% in [13]; 100% in assay [14]; 66.2% in [15].

With `CC(C)(C)CC(C)(C)N(CSc1ccc(Cl)cc1)CSc1ccc(Cl)cc1`, the growth in assay [1] was 53.3%; in [2] it was 57.7%; in assay [3], 67.5%; in assay [18], 2.25% (active); in [5] it was 54.2%; in [6], 57.9%. The growth was -34.6% (active) in [7]; 76.7% in [8]; 74.4% in assay [9]; 16.6% in assay [11]; 25.5% in assay [12]; 76.5% in [19]. The growth was 63.8% in [13]; 24.9% in [14]; -7.24% (active) in assay [15]; -19.8% (active) in assay [16]; -34.5% (active) in assay [17].

Consider `O=c1[nH]c(-c2ccncc2)nc2sc3c(c12)CCCCCC3`, for which the growth in assay [1] is 76.1%; in assay [2], 99%; in assay [4], 71.7%; in [18], 90.1%; in [6], 88%; in [7], 83.2%. Also, the growth in assay [8] was 101%; in assay [11], 77.9%; in assay [12], 70.5%; in assay [13], 49.9%; in [14], 67.8%; in assay [15], 70.1%. Further, the growth in assay [16] is 98.1%; in assay [17], 92.1%.

For the compound `CCCCCCCCCCCCSC1=CC(=O)C=CC1=O`, the growth in [1] was 74.6%; in assay [2], 94.7%; in assay [3] it was 40.4%; in assay [18] it was 16.8%; in assay [5], 97.5%; in assay [6] it was 96.4%. Further, the growth is 28.1% in [7]; 110% in [8]; 90.1% in assay [9]; 55.1% in assay [11]; 52.8% in [12]; 118% in assay [19]. Further, the growth in assay [13] is 81%; in assay [14], 52.6%; in assay [15] it was 107%; in [16], -10% (active); in assay [17], -0.985% (active).

With `COc1ncc(F)c(OC)n1`, the growth was 104% in assay [2]; 89.1% in assay [20]; 111% in [3]; 92.2% in assay [18]; 97.5% in assay [5]; 106% in assay [6]. Also, the growth in [7] was 102%; in [8], 107%; in assay [9], 109%; in assay [11], 100%; in assay [12], 86.9%; in assay [19], 108%. The growth was 100% in [13]; 94.5% in assay [14]; 110% in assay [15]; 100% in assay [16]; 94.7% in [17].

Take `COc1cc(-c2nc3ccccc3o2)cc(CN2CCN(c3ccccc3)CC2)c1O`: the growth in [2] was 93.8%; in [20], 65.7%; in assay [3], 82.6%; in assay [18] it was 40.4%; in assay [5], 31.7%; in assay [6], 34%. For the same compound, the growth in [7] is 8.05% (active); in [8], 87.2%; in [9] it was 75%; in assay [10], 71.8%; in assay [11], 66.2%; in assay [12], 43.8%. Moreover, the growth was 117% in [19]; 73.6% in [13]; 84.9% in assay [14]; 77.6% in assay [15]; 92.5% in [17].

Regarding `N#C/C(=C\c1ccc[nH]1)c1cc2ccccc2[nH]1`, the growth was 80.2% in assay [2]; 62.2% in assay [20]; 78.5% in assay [3]; 69.7% in assay [4]; 58% in assay [18]; 57.2% in assay [5]. In addition, the growth in [6] is 67.8%; in [7] it was 75.2%; in [8], 98.5%; in assay [9], 65.9%; in assay [10], 37.4%; in [11] it was 72.3%. Also, the growth in assay [12] was 55%; in assay [13], 69.7%; in assay [14], 52.4%; in assay [15] it was 69.2%; in assay [16], 52%; in [17], 62.9%.
